The whole screen tested about 140,000 compounds, of which about 4,300 (3.1%) were called active. Inconclusive results (about 21%) are left out. The list comes from a sample in which actives are over-represented; it also holds similar structures and randomly drawn compounds. Unmarked numbers belong to inactive results.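 How the source made its calls: active means readout at or below -70, meaning at least 70% loss of cells showing the perinucleolar compartment, a nuclear body marking cancer cells; inconclusive means readout between -30 and a set limit; inactive means the rest.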

This assay is described as follows: High Content Assay for Compounds that inhibit the Assembly of the Perinucleolar Compartment.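 Further: plate controls were DMSO wells for no effect and camptothecin positive control wells for full effect.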 Particulars: PC3M PTB-GFP, PNC prevalence imaging, 16 h; at 10 µM; stronger effect = lower value. In short, it runs like this: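 PC3M cells stably expressing PTB-GFP, 750–1000 cells/well, treated 16 h at 37 °C with compound (23 nl of library stock), in duplicate. After paraformaldehyde fixation and Hoechst stain, imaged at 20x; PNC prevalence scored by image analysis.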
For `Cc1ccc(N2C(=O)C(NC(=O)c3c(F)cccc3F)(C(F)(F)F)C3=C2CC(C)(C)CC3=O)cc1` (configuration not stated), the activity change (PNC), negative = inhibition was -6.53%.
The same measure for `O=C(Nc1cn(-c2ccccc2)nc1-c1ccccc1)c1ccccc1`: 22.3%; for `COC(=O)C1=CN(C)C=C(C(=O)OC)C1c1ccc(Cl)cc1Cl`: -80.4% (active); for `CCCn1nc(NS(=O)(=O)c2ccccc2)c2cc3cc(C)ccc3nc21`: 9.97%.
With `CCc1ccc(C(=O)OCC(=O)Nc2cccc(S(=O)(=O)NC3=NCCCCC3)c2)cc1`, the activity change (PNC), negative = inhibition is 14.5%.
Next, `O=C1/C(=C\c2ccccc2Cl)SC(=S)N1CCC(=O)N1CCCc2ccccc21`: 47.3%; `COc1ccc(-c2noc(-c3cccc(OC)c3OC)n2)cc1OC`: 7.54%; `Cc1cc(C(=O)N/N=C/c2cc([N+](=O)[O-])cc(C)c2O)n[nH]1`: -128% (active).
With `CCC1CCCCN1C(=S)Nc1ccc(C(C)=O)cc1` (configuration not stated), the activity change (PNC), negative = inhibition is 83.7%.
Consider `CCS(=O)(=O)Nc1ccc(C2=NN(S(=O)(=O)c3ccc(F)cc3)C(c3ccco3)C2)cc1` (configuration not stated), for which the activity change (PNC), negative = inhibition was 13.9%.
The same measure for `Cc1ccc(C)c(S(=O)(=O)N2CC(=O)Nc3ccccc32)c1`: -86.7% (active).
Next, `O=C(Cc1ccccc1)NC(=S)Nc1ccc(N2CCCCC2)cc1`: -26.1%.
Consider `COC(=O)c1ccccc1NS(=O)(=O)c1ccc2[nH]c(=O)[nH]c2c1`, for which the activity change (PNC), negative = inhibition is -18.2%.
The same measure for `Cc1ccc(NC(=S)NCc2ccccc2Cl)c(C)c1`: 22.9%; for `CCCCC(CC(C)O)c1n[nH]c(=S)n1-c1ccccc1` (configuration not stated): 4.51%.
For `Cc1cccc(N=C2NN=C(c3c[nH]c4ccccc34)CS2)c1`, the activity change (PNC), negative = inhibition is 57.4%.
For `COc1ccccc1C1SCCN1C(=O)c1ccc([N+](=O)[O-])cc1` (configuration not stated), the activity change (PNC), negative = inhibition was 15%.
Regarding `CCN1CN(Cc2ccccc2)CNC1=S`, the activity change (PNC), negative = inhibition is -4.78%.
Next, `N/C(=N\OC(=O)N1c2ccccc2Sc2ccccc21)c1ccc(Br)cc1`: -113% (active); `Cc1ccnc(NS(=O)(=O)c2ccc(NC(=O)c3ccc(S(=O)(=O)N4CCOCC4)cc3)cc2)n1`: -19.3%.
Regarding `O=C(COc1ccc(Cl)cc1)Nc1ccccc1CO`, the activity change (PNC), negative = inhibition was -92.3% (active).
Turning to `OC(COc1ccc2ccccc2c1)CN1CCOCC1` (configuration not stated), the activity change (PNC), negative = inhibition is 13%.
The same measure for `Cc1ccc(-n2c(SCC(=O)Nc3ncc(Cl)cc3Cl)nc3ccccc32)cc1`: -115% (active).
For `COC(=O)/C(C#N)=C/c1occc1C`, the activity change (PNC), negative = inhibition was 11.3%.
In the case of `CCN(CC(=O)NCCc1ccccc1)S(=O)(=O)c1ccc(C)cc1`, the activity change (PNC), negative = inhibition was -0.956%.
As for `CCn1cc(CNC(=O)c2cc([N+](=O)[O-])c(C)c([N+](=O)[O-])c2)cn1`, the activity change (PNC), negative = inhibition was 4.07%.
As for `CCOc1ccc(NC(=O)Nc2cc(C)ccc2OC)cc1`, the activity change (PNC), negative = inhibition is -3.12%.

The values are drawn from PubChem BioAssay AID2417 (National Center for Advancing Translational Sciences (NCATS), 2010).
